Most compounds without a hit are left out; they make up all but 8% or so of the library.
FMDV antiviral = blocks foot and mouth disease virus; FMDV antiviral cell-based qHTS; 1.2% of 410,000 active; AID 1159524; Potency, µM (doses to about 57.9 µM), for the others: at the highest dose activity change, negative = inhibition, most hits filed as inhibitors; calls by dose curve; tested in HEK293T cells; also: read-out not given here; potency is read from the fitted curve at half-maximal effect; % is scaled to controls: 0 for no effect and ±100 for the full control effect; nearly all actives have a fitted effect of over 45% in size
SARS PLpro yeast = inhibitors of SARS-CoV papain-like protease in yeast; S. cerevisiae expressing SARS-CoV PLpro, growth rescue; Potency, µM (titrated, usually from 32.9 µM), without a hit: top-dose activity, positive = growth rescue, hits mostly activators; 0.19% of 330,000 active; AID 485353; calls by dose curve; also: potency is read from the fitted curve at half-maximal effect; 0% is about no effect; nearly all actives have a fitted effect of over 55% in size
HCV inhibitor = inhibitors of hepatitis C virus infection; Huh7.5.1 HCVcc-Cre infection, luciferase reporter, 44 h; Potency, µM (top dose mostly 41.8 µM), for inactives: at the highest dose activity change, negative = inhibition, hits mostly inhibitors; 3.4% of 340,000 active; active = well fitted inhibition curve with a large enough effect; inconclusive = small, poorly fitted or top-dose-only effect, or another doubt; inactive = no such curve, though single readings can be large or run the other way; also: potency is read from the fitted curve at half-maximal effect; % is scaled to controls: 0 for no effect and ±100 for the full control effect
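Infectious HCVcc-Cre (~0.5 moi) was added to cells just after compound, with cells seeded 4 h earlier at 1,000 per well. Luciferase activity after 44 h culture reported infection; substrate was incubated 15 min at room temperature before reading.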
HCMV antiviral = blocks human cytomegalovirus replication. AID 1259415. 4.5% of 410,000 active. activity change, negative = inhibition, % at 57.5 µM. HFF cells, HCMV-luciferase reporter, 72 h; hits give low values; in the data active = activity change below about -60%; inconclusive = no clear call, values can overlap the other calls; inactive = above about -39%; also: % is scaled to controls: 0 for no effect and ±100 for the full control effect
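Human foreskin fibroblasts infected with luciferase-reporter HCMV at MOI 1 PFU/cell, compounds at two doses. Luciferase measured 72 h post infection; normalized to buffer-only basal and Salinomycin (10uM) controls.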
Lassa entry inh = blocks Lassa virus binding to or entry into cells. 1.2% of 300,000 active. Lassa virus pseudotype entry inhibition, cell reporter. Potency, µM (series often up to 37.9 µM), for the others: at the highest dose activity change, negative = inhibition, actives largely listed as inhibitors; calls by dose curve; tested in HEK293 cells; also: potency is read from the fitted curve at half-maximal effect; % is scaled to controls: 0 for no effect and ±100 for the full control effect; nearly all actives have a fitted effect of over 50% in size
MARV entry inh = inhibitors of Marburg virus binding or cell entry | 1.8% of 300,000 active | Potency, µM (top dose mostly 37.8 µM), without a hit: at the highest dose activity change, negative = inhibition, hits mostly inhibitors | Marburg virus pseudotyped entry inhibition, cell reporter; calls by dose curve; tested in HEK293 cells; also: potency is read from the fitted curve at half-maximal effect; % is scaled to controls: 0 for no effect and ±100 for the full control effect
An asterisk follows results filed as active; [ ] = dose if it differs, or a comment.

c1ccc2[nH]c(NCCCc3cnc[nH]3)nc2c1 was read as FMDV antiviral 15%.
For O=C(NCc1ccc2c(c1)CCN2C(=O)c1ccccc1)Nc1cccc(C(F)(F)F)c1 the results were FMDV antiviral inconclusive, HCMV antiviral -97* and Lassa entry inh -1%[46.1 µM].
COc1ccc(/C=N/NC(=O)c2ccoc2C)cc1COc1c(C)cccc1C was read as FMDV antiviral 10µM*, SARS PLpro yeast -39%, HCV inhibitor inconclusive, HCMV antiviral -97*, Lassa entry inh inconclusive and MARV entry inh 5.6µM*.
For COc1ccc(CCNC(=O)C(=O)NCC(c2ccco2)S(=O)(=O)c2ccc(C)cc2)cc1 (stereo not drawn) the results were FMDV antiviral inconclusive, HCMV antiviral -13 and Lassa entry inh inconclusive.
For N/C(=N\OC(=O)c1ccc(Cl)cc1)c1ccccn1 the results were FMDV antiviral -79%, SARS PLpro yeast -20%, HCV inhibitor inconclusive, HCMV antiviral 53, Lassa entry inh inconclusive and MARV entry inh inconclusive.
For Cc1ccc(OCC(=O)c2cc(C)n(C)c2C)c([N+](=O)[O-])n1 the results were FMDV antiviral 14%, SARS PLpro yeast -4%, HCV inhibitor 26%, HCMV antiviral -71*, Lassa entry inh inconclusive and MARV entry inh 4%.
Screening CCC(=O)Nc1cccc(-c2ccc(N3CCC(C)CC3)nn2)c1 returned FMDV antiviral -74%, SARS PLpro yeast -3%, HCV inhibitor -5% and HCMV antiviral -67*.
Screening O=c1ccc(S(=O)(=O)N2CCCC2)cn1Cc1ccc(Cl)cc1Cl returned FMDV antiviral inconclusive, SARS PLpro yeast 0%, HCV inhibitor 6.3µM* and HCMV antiviral -34.
For COC(=O)C1=C(C)N(Cc2ccccc2)C(=O)NC1CCc1ccccc1 (stereo not drawn) the results were MARV entry inh 23%[14.2 µM].
CC(CCc1ccccc1)NC(=O)CSc1n[nH]c(-c2ccc(F)cc2)n1 (stereo not drawn) was read as FMDV antiviral inconclusive, HCMV antiviral -65* and Lassa entry inh -29%[46.1 µM].
CCC1CCCCN1c1ccc([N+](=O)[O-])cc1/C=N/NC(=O)Cn1c2ccccc2c(=O)c2ccccc21 (stereo not drawn) was read as FMDV antiviral -18%, SARS PLpro yeast 2%, HCV inhibitor inconclusive, HCMV antiviral -13, Lassa entry inh -4% and MARV entry inh 0.89µM*.
`COCCNC(=O)Cn1c(=O)c2cccn2c2ccc(F)cc21` gave FMDV antiviral -8%, HCMV antiviral 91 and Lassa entry inh -37%[46.1 µM].
For Cc1ccc(NC(=O)c2cc(N3C(=O)C=CC3=O)ccc2N2CCOCC2)cc1 the results were FMDV antiviral inconclusive, SARS PLpro yeast -6%, HCV inhibitor 10µM*, HCMV antiviral inconclusive and MARV entry inh -3%[46.1 µM].
For O=C(CSc1nnnn1-c1ccc(Cl)cc1)Nc1cccnc1Cl the results were FMDV antiviral inconclusive, SARS PLpro yeast inconclusive, HCV inhibitor -29%, HCMV antiviral -71*, Lassa entry inh 5% and MARV entry inh 0%.
Screening Cc1ccc(-n2nc3c(N4CCC(C(=O)NCCc5cccs5)CC4)nnc(C)c3c2C)cc1 returned FMDV antiviral 25µM*, SARS PLpro yeast 28%, HCV inhibitor inconclusive and HCMV antiviral -83*.
`CCC(C)NC(=O)Cn1c(=O)n(-c2cc(OC)cc(OC)c2)c(=O)c2ccccc21` (stereo not drawn) gave FMDV antiviral 0%, HCMV antiviral 6, Lassa entry inh -4%[46.1 µM] and MARV entry inh 28%[46.1 µM].
COc1ccc2c(c1)c1c(c(=O)n(-c3cccc(Cl)c3)c(=O)n1CC(=O)N1CCCC1)n2C was read as FMDV antiviral -17%, HCMV antiviral -2 and Lassa entry inh -1%[46.1 µM].
`Cn1nc(C(C)(C)C)cc1C(=O)N1CCCCC1c1cc(C(=O)NCc2ccc(F)cc2)no1` (stereo not drawn) gave FMDV antiviral inconclusive and HCMV antiviral -75*.
`Cc1cccc(N(C)c2nc3ccccc3c3nnc(C)n23)c1` gave FMDV antiviral -8%, HCMV antiviral 0 and Lassa entry inh 17%[46.1 µM].
`COc1ccccc1/C=N/NC(=O)c1cccc(OC(F)(F)C(F)F)c1` gave FMDV antiviral 20%, SARS PLpro yeast -10%, HCV inhibitor 18%, HCMV antiviral -13, Lassa entry inh -11% and MARV entry inh -4%.
`Cc1cccc(Nc2nnc(-c3ccc(C)c(S(=O)(=O)N4CCN(C)CC4)c3)c3ccccc23)c1` gave FMDV antiviral -9%, HCMV antiviral -69*, Lassa entry inh inconclusive and MARV entry inh inconclusive.
For O=C1Nc2ccccc2C1Cc1ccc(Br)cc1 (stereo not drawn) the results were FMDV antiviral -8%, HCMV antiviral -29, Lassa entry inh -9%[46.1 µM] and MARV entry inh -2%[46.1 µM].
Cc1sc(NC(=O)C2CSC3(C)CCC(=O)N23)nc1-c1ccc(F)cc1 (stereo not drawn) was read as FMDV antiviral -13%, SARS PLpro yeast -4%, HCV inhibitor 14µM*, HCMV antiviral -4, Lassa entry inh inconclusive and MARV entry inh inconclusive.
For COc1cc(C2Oc3ccccc3C=C2[N+](=O)[O-])cc(OC)c1OC (stereo not drawn) the results were FMDV antiviral 13µM*, SARS PLpro yeast -21%, HCV inhibitor inconclusive and HCMV antiviral -104*.
CCN1CCOC(=O)C1CC(=O)Nc1ccc(Br)cc1 (stereo not drawn) was read as FMDV antiviral 15%, HCMV antiviral 16, Lassa entry inh 12%[46.1 µM] and MARV entry inh 4%[46.1 µM].
For COc1ccccc1C/C(N)=N/OC(=O)c1cccc([N+](=O)[O-])c1C the results were FMDV antiviral -14%, SARS PLpro yeast -93%, HCV inhibitor 10µM*, HCMV antiviral 30, Lassa entry inh inconclusive and MARV entry inh inconclusive.
Screening CCc1ccccc1NC(=O)Cn1cc2c(n1)CCC(C)C2 (stereo not drawn) returned FMDV antiviral 20%, HCMV antiviral 13, Lassa entry inh 4%[46.1 µM] and MARV entry inh 5%[46.1 µM].
For COc1ccc(-c2csc(NC(=O)c3cccc(N4C(=O)CCC4=O)c3)n2)cc1C the results were FMDV antiviral inconclusive, SARS PLpro yeast -1%, HCMV antiviral inconclusive, Lassa entry inh 0% and MARV entry inh 6%.
For COc1ccc(NC(=O)c2c(NC(=O)c3ccc(Br)cc3)sc3c2CCCC3)cc1 the results were FMDV antiviral inconclusive, HCMV antiviral -63* and Lassa entry inh 2%[46.1 µM].

Screening results deposited in PubChem by National Center for Advancing Translational Sciences (NCATS).
